PubChem BioAssay (NCI)
About 83,000 compounds went through this panel and 20% of them were active in at least one assay; those are over-represented in the sample as a whole.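 Compound tested at a single concentration for 48 hours in 96-well plates; a percent growth value below 10 was scored as active.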 The source made the active and inactive calls.

System: HL-60(TB) leukemia
Assay: NCI-60 one-dose screen, 48 h (100 = growth as untreated, 0 = no growth, -100 = all killed)
Settings: 10 µM unless noted

Question: `CCn1c2ccc(O)cc2c2c(C)c3c[n+](C)ccc3c(C)c21` was tested. Which growth did it give?
Answer: The growth was 95.5% (inactive).

Question: `COc1ccc(/C=C2\CCCC3=C2NC(N)=NC3c2ccc(OC)cc2)cc1` (stereo not given) was tested. Which growth did it give?
Answer: The growth was 67.8% (inactive).

Question: How did the growth turn out when `C/C=C(/C)C(=O)OC1C=C(CO)C(=O)C(OC(=O)C2(C)OC2C)C1C(C)C` (stereo not given) was run?
Answer: Its growth is -24.9% (active).

Question: For `CCCCNC(=O)c1ccc(OCC)cc1`, which growth is on record?
Answer: Its growth is 99.5% (inactive).

Question: Which growth does the source give for `CC[C@H](Nc1nc(N)nc(N)c1Cl)c1nc2cccc(NCc3ccc(C(=O)NO)cc3)c2c(=O)n1-c1ccccc1` here?
Answer: Its growth is -34.7% (active).

Question: `Cc1c(Cl)c(C)c(Cc2c(C)c(Cl)c(C)c(Cl)c2O)c(O)c1Cl` was tested. Which growth did it give?
Answer: The growth was 10.3% (inactive).

Question: Which growth does the source give for `O=C(Nc1ccc2ncsc2c1)c1csc(Nc2ccc3[nH]ncc3c2)n1` here?
Answer: Its growth is 9.68% (active).

Question: `CN(C)CSc1nc2ccccc2s1` was tested. Which growth did it give?
Answer: Its growth is 101% (inactive).

Question: `Cc1ccccc1NC(=O)c1sc2nc(C)c(C(C)O)cc2c1N` (stereo not given) was tested. Which growth did it give?
Answer: Its growth is -14.8% (active).

Question: Which growth does the source give for `COc1cc(-c2nn(-c3cccc(NC(=O)c4cccc(C(F)(F)F)c4)c3)cc2-c2ccncc2)ccc1Cl` here?
Answer: Its growth is 1.93% (active).

Question: Which growth does the source give for `COc1cc(CNC(=O)CCCC/C=C/C(C)C)ccc1OCc1cn(-c2ccc([N+](=O)[O-])cc2)nn1` here?
Answer: Its growth is 81% (inactive).

Question: `O=C(NC[C@H](O)CO)c1ccncc1Nc1ccc(I)cc1F` was tested. Which growth did it give?
Answer: The growth was 24.2% (inactive).

Question: How did the growth turn out when `CCCC[n+]1c(/C=C\c2c(OC)cc(OC)cc2OC)ccc2ccccc21` was run?
Answer: Its growth is -58.8% (active).

Question: Which growth does the source give for `O=c1c2c3c(sc2n2c(-c4cc(-c5ccccc5)no4)nnc2n1Cc1ccccc1)CCCC3` here?
Answer: Its growth is 72.8% (inactive).

Question: `COc1cc(Nc2cn[nH]c2-c2ccc(Cl)cc2)cc(OC)c1OC` was tested. Which growth did it give?
Answer: Its growth is 14.6% (inactive).

Question: `O=C(/C=C/c1ccccc1)CC(c1ccccc1)N1CCOCC1` (stereo not given) was tested. Which growth did it give?
Answer: Its growth is 70.7% (inactive).

Question: With `O=C(N1CCC(CN=c2cc3n(-c4ccc(Cl)cc4)c4ccccc4nc-3cc2Nc2ccc(Cl)cc2)CC1)N1CC1` as the compound, how does the growth read?
Answer: Its growth is -73.3% (active).

Question: For `CC[C@H](Nc1cc(C)nc(N)n1)c1nc2cccc(NCc3ccc(C(=O)NO)cc3)c2c(=O)n1-c1ccccc1`, which growth is on record?
Answer: Its growth is 2.35% (active).

Question: How did the growth turn out when `CCCCC(CC)OC(=O)C(Br)CC` (stereo not given) was run?
Answer: The growth was 99.6% (inactive).

Question: `Nc1nc(-c2ccc(F)cc2)cc(-c2cnn(-c3ccccc3)n2)n1` was tested. Which growth did it give?
Answer: Its growth is 101% (inactive).

Question: For `COc1ccc(-c2nnc(SCC(=O)Nc3ccc(C(=O)/C=C/c4cc(OC)c(OC)c(OC)c4)cc3)n2-c2ccccc2)cc1OC`, which growth is on record?
Answer: Its growth is 46.1% [100 µM] (inactive).

Question: Which growth does the source give for `COc1ccc(-c2cnc(SCC(=O)Nc3ccc(-c4nc5ccccc5s4)cc3)n2-c2ccc(OC)cc2)cc1` here?
Answer: The growth was 106% (inactive).

Question: How did the growth turn out when `Cc1[nH]c(C(=O)Nc2ccc(C(N)=O)cc2OC(C)C)c(Cl)c1Cl` was run?
Answer: Its growth is 97.1% (inactive).

Question: How did the growth turn out when `COc1ccc(C2=NN(C(=O)COc3ccc(Cl)cc3)C(O)(c3cc(F)c(Cl)cc3Cl)C2)cc1OC` (stereo not given) was run?
Answer: Its growth is -42.2% (active).

Question: For `CCOC(=O)C1=C(C)N=c2s/c(=C\c3cc(Cl)ccc3O)c(=O)n2C1c1ccc(OC)cc1` (stereo not given), which growth is on record?
Answer: The growth was 98% (inactive).

Question: Which growth does the source give for `COc1cc(-c2c3c(cn2CCN2CCCCC2)-c2oncc2CC3)cc(OC)c1OC` here?
Answer: Its growth is 109% (inactive).

Question: Which growth does the source give for `N#Cc1c(NN)n(C2OC(CO)C(O)C2O)c2ncnc(N)c12` (stereo not given) here?
Answer: Its growth is -52.1% (active).

Question: `COc1cc2c(cc1O)[C@@]1(C)[C@H](c3ccccc3Br)OC(=O)N1CC2` was tested. Which growth did it give?
Answer: Its growth is 73.3% (inactive).

Question: `Clc1ccc(CNc2ccc3nc(CCC4CCCCC4)[nH]c3c2)cc1` was tested. Which growth did it give?
Answer: The growth was 24.8% (inactive).

Question: How did the growth turn out when `CSc1nc(Nc2cccc(NC(=O)CCl)c2)c(C#N)c(-c2cccc([N+](=O)[O-])c2)n1` was run?
Answer: Its growth is 30.3% (inactive).

Question: How did the growth turn out when `COc1ccc(/C=N/Nc2c3ccccc3nc3ccccc23)cc1` was run?
Answer: The growth was 92.9% (inactive).

Question: How did the growth turn out when `CCOC(=O)C1C(=O)C=C(c2cc(OC)c(OC)c(OC)c2)CC1c1sc(N(C)Cc2ccccc2)nc1Cl` (stereo not given) was run?
Answer: The growth was 80.4% (inactive).

Question: With `CC(C)Oc1nc2c(c(=O)n(C)c(=O)n2C)n1C` as the compound, how does the growth read?
Answer: Its growth is 95.3% (inactive).

Question: With `COc1ccc(-c2csc(C3=C(O)CN(C(C)C)C3=N)n2)cc1OC` as the compound, how does the growth read?
Answer: The growth was 76.4% (inactive).

Question: How did the growth turn out when `C=C(c1ccc(OC)c(/C=C/C(=O)c2cc(OC)c(OC)c(OC)c2)c1)c1cc(OC)c(OC)c(OC)c1` was run?
Answer: The growth was 12.8% (inactive).

Question: With `C#Cc1cccc(Nc2nc(C)nc3cc(NC(=O)CCl)ccc23)c1` as the compound, how does the growth read?
Answer: Its growth is -58% (active).

Question: Which growth does the source give for `CN1C(=C2C(=O)OC(C)(C)OC2=O)CCC1C(=O)NCc1ccc(Cl)cc1Cl` (stereo not given) here?
Answer: The growth was 83.7% (inactive).

Question: Which growth does the source give for `COc1cc(/C(=C2/O[C@@H]([C@H]3COC(C)(C)O3)[C@H]3OC(C)(C)O[C@@H]23)c2ccc3c(c2)OCO3)cc(OC)c1OC` here?
Answer: Its growth is 86.1% (inactive).

Question: Which growth does the source give for `Cc1ccc2c(c1)ncn2-c1ncnc2c1CC(C)c1ccccc1N2C` (stereo not given) here?
Answer: Its growth is -36.2% (active).

Question: `CSc1ccc(N2C(=N)C(=S)N(c3ccc(C)cc3)C2=O)cc1` was tested. Which growth did it give?
Answer: Its growth is 101% (inactive).
